# Results: PubChem BioAssay AID1159580 (chemical genetic matrix, 2015)
# About 2,000 (36%) of roughly 5,500 compounds were called active. About 18% were inconclusive and are not listed. Some of the results follow. A number with no mark means an inactive call. No stated cut-off is given here; in the data, active means normalized growth mostly below about 0.91 (no sharp cut-off); inconclusive means no clear call, values can overlap the other calls; inactive means mostly above about 0.92.
# Assay: chemical genetic growth profiling, strain panel (AID 1159580);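 further: tested at 20 µM; growth read once vehicle control cultures reached saturation at 30 °C; 1 = growth at the plate median or of vehicle wells; lower values mean less growth of the strain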
# Details: S. cerevisiae deletion strains, growth OD
smiles,measurement,setting,value
COC(=O)c1cc(=O)c(O)c2c(O)c(O)ccc2c1,normalized growth,"locus YJR043C, strain POL32, active compounds read low",0.709 (active)
same,normalized growth,"locus YJR066W, strain TOR1, active compounds read low",0.556 (active)
same,normalized growth,"locus YKL009W, strain mrt4, active compounds read low",0.773 (active)
same,normalized growth,"locus YKL068W, active compounds read low",0.808 (active)
same,normalized growth,"locus YKL085W, strain MDH1 (second series), active compounds read low",0.793 (active)
same,normalized growth,"locus YKL085W, strain MDH1, active compounds read low",0.793 (active)
same,normalized growth,"locus YKL160W, strain elf1, active compounds read low",1.01
same,normalized growth,"locus YKL190W, strain CNB1, active compounds read low",0.593 (active)
same,normalized growth,"locus YKR001C, strain vps1, active compounds read low",0.764 (active)
same,normalized growth,"locus YKR026C, strain gcn3, active compounds read low",0.961
same,normalized growth,"locus YKR091W, strain srl3, active compounds read low",0.994
same,normalized growth,"locus YLL001W, strain dnm1, active compounds read low",0.99
same,normalized growth,"locus YLL026W, active compounds read low",0.994
same,normalized growth,"locus YLL041C, strain sdh2, active compounds read low",0.999
same,normalized growth,"locus YLR027C, strain aat2, active compounds read low",0.996
same,normalized growth,"locus YLR039C, strain RIC1, active compounds read low",0.354 (active)
same,normalized growth,"locus YLR058C, strain SHM2, active compounds read low",0.696 (active)
same,normalized growth,"locus YLR102C, strain apc9, active compounds read low",0.966
same,normalized growth,"locus YLR113W, strain HOG1, active compounds read low",0.795 (active)
same,normalized growth,"locus YLR221C, strain rsa3, active compounds read low",0.97
same,normalized growth,"locus YLR258W, strain gsy2, active compounds read low",0.996
same,normalized growth,"locus YLR262C, strain YPT6 (second series), active compounds read low",0.847 (active)
same,normalized growth,"locus YLR268W, strain sec22, active compounds read low",0.707 (active)
same,normalized growth,"locus YLR320W, strain mms22, active compounds read low",0.984
same,normalized growth,"locus YLR342W, strain FKS1 (second series), active compounds read low",0.569 (active)
same,normalized growth,"locus YLR342W, strain FKS1, active compounds read low",0.978
same,normalized growth,"locus YLR357W, strain rsc2, active compounds read low",0.925
same,normalized growth,"locus YLR370C, strain arc18, active compounds read low",0.999
same,normalized growth,"locus YLR371W, strain rom2, active compounds read low",0.781 (active)
same,normalized growth,"locus YLR384C, strain iki3, active compounds read low",0.995
same,normalized growth,"locus YLR418C, strain cdc73, active compounds read low",0.629 (active)
same,normalized growth,"locus YML016C, strain PPZ1, active compounds read low",0.771 (active)
same,normalized growth,"locus YML032C, strain rad52, active compounds read low",0.73 (active)
same,normalized growth,"locus YML120C, strain ndi1, active compounds read low",0.997
same,normalized growth,"locus YML124C, strain tub3, active compounds read low",0.952
same,normalized growth,"locus YMR058W, strain fet3, active compounds read low",0.89 (active)
same,normalized growth,"locus YMR078C, strain ctf18, active compounds read low",0.943
same,normalized growth,"locus YMR125W, strain sto1, active compounds read low",0.989
same,normalized growth,"locus YMR129W, active compounds read low",0.988
same,normalized growth,"locus YMR205C, strain PFK2, active compounds read low",0.987
same,normalized growth,"locus YMR223W, strain ubp8, active compounds read low",0.818 (active)
same,normalized growth,"locus YMR231W, strain pep5, active compounds read low",0.995
same,normalized growth,"locus YMR263W, strain SAP30, active compounds read low",0.882 (active)
same,normalized growth,"locus YMR307W, strain GAS1, active compounds read low",0.477 (active)
same,normalized growth,"locus YNL067W, strain RPL9B, active compounds read low",0.745 (active)
same,normalized growth,"locus YNL071W, strain lat1, active compounds read low",1.02
same,normalized growth,"locus YNL153C, strain GIM3, active compounds read low",0.841 (active)
same,normalized growth,"locus YNL183C, strain NPR1, active compounds read low",0.643 (active)
same,normalized growth,"locus YNL209W, strain ssb2, active compounds read low",0.99
same,normalized growth,"locus YNL233W, strain BNI4, active compounds read low",0.678 (active)
same,normalized growth,"locus YNL248C, strain rpa49, active compounds read low",0.99
same,normalized growth,"locus YNL250W, strain rad50, active compounds read low",0.62 (active)
same,normalized growth,"locus YNL271C, strain bni1, active compounds read low",0.731 (active)
same,normalized growth,"locus YNL298W, strain CLA4, active compounds read low",0.725 (active)
same,normalized growth,"locus YNL307C, strain MCK1, active compounds read low",0.953
same,normalized growth,"locus YNL322C, strain KRE1 (second series), active compounds read low",0.967
same,normalized growth,"locus YNL322C, strain KRE1, active compounds read low",0.638 (active)
same,normalized growth,"locus YNR049C, strain mso1, active compounds read low",0.998
same,normalized growth,"locus YNR052C, strain pop2, active compounds read low",0.7 (active)
same,normalized growth,"locus YOL006C, strain TOP1, active compounds read low",0.326 (active)
same,normalized growth,"locus YOL012C, strain htz1",0.795
same,normalized growth,"locus YOL147C, strain pex11, active compounds read low",0.91 (active)
same,normalized growth,"locus YOR001W, strain rrp6, active compounds read low",0.985
same,normalized growth,"locus YOR061W, strain CKA2, active compounds read low",0.664 (active)
same,normalized growth,"locus YOR069W, strain VPS5, active compounds read low",0.796 (active)
same,normalized growth,"locus YOR070C, strain gyp1, active compounds read low",0.995
same,normalized growth,"locus YOR080W, strain dia2, active compounds read low",0.983
same,normalized growth,"locus YOR083W, strain WHI5, active compounds read low",1
same,normalized growth,"locus YOR106W, strain vam3, active compounds read low",0.966
same,normalized growth,"locus YOR136W, strain idh2, active compounds read low",0.869 (active)
same,normalized growth,"locus YOR144C, strain elg1, active compounds read low",0.822 (active)
same,normalized growth,"locus YOR184W, strain ser1, active compounds read low",0.801 (active)
same,normalized growth,"locus YOR231W, strain MKK1, active compounds read low",0.672 (active)
same,normalized growth,"locus YOR265W, strain rbl2, active compounds read low",0.994
same,normalized growth,"locus YOR270C, strain vph1, active compounds read low",1.04
same,normalized growth,"locus YOR290C, strain snf2, active compounds read low",0.94
same,normalized growth,"locus YOR316C, strain cot1, active compounds read low",0.952
same,normalized growth,"locus YPL051W, strain arl3, active compounds read low",0.982
same,normalized growth,"locus YPL078C, strain atp4, active compounds read low",1.02
same,normalized growth,"locus YPL106C, strain sse1, active compounds read low",0.965
same,normalized growth,"locus YPL240C, strain hsp82, active compounds read low",0.978
same,normalized growth,"locus YPL241C, strain CIN2, active compounds read low",0.943
same,normalized growth,"locus YPL256C, strain CLN2, active compounds read low",0.787 (active)
same,normalized growth,"locus YPR119W, strain clb2, active compounds read low",0.94
same,normalized growth,"locus YPR141C, strain kar3, active compounds read low",0.777 (active)
same,normalized growth,"locus YPR163C, strain tif3, active compounds read low",0.832 (active)
same,normalized growth,"locus YPR167C, strain met16, active compounds read low",0.802 (active)
same,normalized growth,"strain wtn01, active compounds read low",0.785 (active)
